Compound activity (PubChem BioAssay)
DT40 TDP1 no CPT = qHTS for Inhibitors of human tyrosyl-DNA phosphodiesterase 1 (TDP1): qHTS in cells in absence of CPT; AID 686978, 2013; Potency, µM (series often up to 46.2 µM), for inactives: top-dose activity change, negative = growth inhibition, hits mostly inhibitors; 420,000 compounds, 15% hits; DT40 Tdp1-/- hTDP1 cells, no CPT, ATP luminescence, 48 h; also: potency is read from the fitted curve at half-maximal effect; % is scaled to controls: 0 for no effect and ±100 for the full control effect; nearly all actives have a fitted effect of over 55% in size
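Chicken DT40 Tdp1-/- cells complemented with human TDP1, screened without camptothecin (DMSO vehicle only), 400 cells/well. Compounds pin-transferred, cells incubated at 37 °C for at least 48 hr. Growth read as ATP-dependent luminescence (CellTiter-Glo, 30 min at RT).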
HepG2 tox = kills HepG2 cells in TGF-b inhibitor counter-screen. 410,000 compounds, 0.76% hits. HepG2 CAGA-GFP viability, ATP luminescence, 18 h. Potency, µM (top dose mostly 46.1 µM), inactives show at the highest dose activity change, negative = cytotoxicity, most hits filed as cytotoxic; also: potency is read from the fitted curve at half-maximal effect
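CellTiter-Glo luminescence gave cytotoxicity after 18 hours at 37 degrees C. The cells were HepG2 CAGA-GFP in 1% FBS DMEM, stimulated with 500 pg/mL TGF-beta after compound addition. %Activity was normalised to no-cell wells (complete cell-killing) and DMSO (no toxicity), and curves were fitted and classified.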
TGFb inhibitor = blocks TGF-b signaling | Potency, µM (highest dose often 46.1 µM), for inactives: at the highest dose activity, negative = inhibition, hits mostly inhibitors | HepG2 CAGA-GFP TGF-b/SMAD3 reporter, GFP fluorescence, 18 h; TGF-beta stimulated, 500 pg/mL final | 410,000 compounds, 1.2% hits; also: potency is read from the fitted curve at half-maximal effect; % is scaled to controls: 0 for no effect and ±100 for the full control effect; nearly all actives have a fitted effect of over 65% in size
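Inhibition was scored as loss of TGF-beta-induced (500 pg/mL final, 18 hours, 37 degrees C) GFP in HEPG2 cells carrying a CAGA-GFP reporter, in DMEM with 1% FBS. Well GFP was summed per cell; Activity was normalised to unstimulated and stimulated DMSO wells, then concentration-response fitting.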
TDP1 inh = inhibitors of human tyrosyl-DNA phosphodiesterase TDP1; Q9NUW8; recombinant TDP1, AlphaScreen DNA substrate cleavage; Potency, µM (top dose mostly 130 µM), for the others: top-dose activity change, negative = inhibition, usual class: inhibitors; 350,000 compounds, 0.28% hits; also: potency is read from the fitted curve at half-maximal effect; % is scaled to controls: 0 for no effect and ±100 for the full control effect; nearly all actives have a fitted effect of over 40% in size
Target sequence (Q9NUW8 whole entry, looked up): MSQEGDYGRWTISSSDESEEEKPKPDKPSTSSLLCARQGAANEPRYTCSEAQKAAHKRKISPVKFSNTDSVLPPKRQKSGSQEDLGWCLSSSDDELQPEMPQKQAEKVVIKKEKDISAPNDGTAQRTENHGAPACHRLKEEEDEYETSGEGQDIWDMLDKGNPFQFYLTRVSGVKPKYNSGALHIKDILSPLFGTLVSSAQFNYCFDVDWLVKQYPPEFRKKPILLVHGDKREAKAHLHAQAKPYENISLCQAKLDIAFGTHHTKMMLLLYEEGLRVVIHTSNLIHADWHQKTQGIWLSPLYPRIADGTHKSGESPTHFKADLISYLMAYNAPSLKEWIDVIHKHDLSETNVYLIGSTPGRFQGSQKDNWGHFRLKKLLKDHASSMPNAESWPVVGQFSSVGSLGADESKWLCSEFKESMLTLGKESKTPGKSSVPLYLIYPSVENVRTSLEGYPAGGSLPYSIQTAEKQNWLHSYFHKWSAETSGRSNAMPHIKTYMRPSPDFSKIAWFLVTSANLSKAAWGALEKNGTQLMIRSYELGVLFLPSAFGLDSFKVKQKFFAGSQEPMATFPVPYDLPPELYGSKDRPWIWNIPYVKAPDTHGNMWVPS
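Recombinant human Tdp1 (E. coli-expressed, 1 nM final) preincubated with compounds 15 min at room temperature, then 5'-biotin/3'-phosphotyrosine-FITC DNA substrate (15 nM final) added for 5 min. AlphaScreen beads (10 ug/ml final) added 10 min; cleavage lowers signal.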
IL1B secr inh = blocks inflammasome-driven IL-1 beta release; THP-1 LPS/ATP IL-1B secretion, AlphaLISA, 16 h; active compounds read low; 360,000 compounds, 4.7% hits; activity change, % at 57.5 µM; in the data active = activity change below about -50%; inconclusive = mostly about -30% to -49%; also: % is scaled to controls: 0 for no effect and ±100 for the full control effect
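Secreted IL-1B measured by AlphaLISA bead assay after 16 h compound exposure of THP-1 cells; compounds (final up to 57.5 uM) added 1 h before LPS (250 ng/mL) and ATP (1.25 mM) stimulation; lower signal means less secretion.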
DT40 TDP1 CPT = growth inhibition of DT40 Tdp1-/-;hTDP1 cells with camptothecin (screen for TDP1 inhibitors) | chicken DT40 Tdp1-/-;hTDP1 cells + 20 nM CPT, ATP luminescence, 48 h | Potency, µM (titrated, usually from 46.2 µM), for the others: at the top dose activity change, negative = growth inhibition, hits mostly inhibitors | 420,000 compounds, 12% hits | AID 686979; also: potency is read from the fitted curve at half-maximal effect; % is scaled to controls: 0 for no effect and ±100 for the full control effect; nearly all actives have a fitted effect of over 55% in size
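Chicken DT40 Tdp1-/- cells stably complemented with human TDP1 were seeded at 400 cells/well in medium containing 20 nM camptothecin, exposed to pin-transferred compounds, and grown at 37 °C for at least 48 hr. Viability was read as ATP luminescence.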
* hit, by the source's call; ? = inconclusive; . = not tested or not shown; [ ] = another dose, or the depositor's remark. This is a sample that favours compounds with a hit; in the whole collection about 18% have one here. Unless noted, calls follow the shape of the dose curve; as a rule, active = well fitted curve in the direction sought with a large enough effect; inconclusive = small, poorly fitted or top-dose-only effect, or another doubt; inactive = no such curve, though single readings can be large; an effect the other way counts as inactive or inconclusive.

SMILES | DT40 TDP1 no CPT | HepG2 tox | TGFb inhibitor | TDP1 inh | IL1B secr inh | DT40 TDP1 CPT
O=C(NCC(c1cccnc1)N1CCN(c2ccccc2F)CC1)C(=O)Nc1ccc(F)cc1F (stereo not drawn) | 15µM* | -24% | ? | 6% | . | ?
C/C=C(\NNC(C)=O)c1ccc(O)cc1 | ? | -4% | 1% | . | . | ?
C=CCN(CC=C)Cc1cc(=O)oc2ccccc12 | ? | 9% | 0% | . | 2 | -29%
CC(=O)Nc1ccc(NC(=O)c2ccccc2Br)cc1 | -1% | 9% | 7% | . | -11 | 4%
COc1cc(Cn2c3ccc(NC(=O)CCc4ccccc4)cc3c(=O)n2C)ccc1F | 2.9µM* | -32% | -17% | . | 40 | 6.5µM*
Cc1[nH]c2ccccc2c1C(=O)CN1CCCCC1CCO (stereo not drawn) | 16µM* | -1% | 16% | 3% | 11 | ?
O=c1cc(CN2CCN(c3ccc(Cl)c(Cl)c3)CC2)c2ccccc2o1 | 15µM* | -23% | -20% | . | 18 | -88%
COc1c(C)cccc1C(=O)Nc1ccc(-c2nc3ccccc3s2)c(Cl)c1 | 12µM* | -2% | 28% | -2% | . | ?
CCOc1ccc(S(=O)(=O)N2CCN(Cc3nc4ccc(C)cc4o3)CC2)cc1 | ? | -19% | ? | 1% | . | 18µM*
CCOc1ccc(/C=C/C2=CC(C)(C)NC(=S)N2)cc1 | ? | -27% | ? | 9% | 0 | 15µM*
O=C(CSc1ncnc2c1nnn2-c1ccc(F)cc1)NCc1ccco1 | 15µM* | 6% | 2% | 1% | -4 | ?
CC(=O)N1c2ccc(S(=O)(=O)N3CCC(C(=O)Nc4cc(C)cc(C)c4)CC3)cc2CC1C (stereo not drawn) | ? | -2% | 7% | 3% | 0 | ?
COc1ccc(OCCN2CCC(C(=O)NC(c3ccc(Cl)cc3)c3cccnc3)CC2)cc1 (stereo not drawn) | ? | -34% | 31% | . | -12 | ?
COc1cc(F)ccc1-c1csc(C(O)c2ccc(F)cc2)n1 (stereo not drawn) | ? | -35% | -11% | . | -6 | 23µM*
COC(=O)c1ccc(C(=O)OC)c(NC(=O)COC(=O)CC2CC3CCC2C3)c1 (stereo not drawn) | 23µM* | 5% | 2% | 0% | 8 | ?
CCOC(=O)c1c(NC(=O)CSc2nc3ccc(OC)cc3[nH]2)sc2c1CC(C)(C)NC2(C)C | ? | -22% | ? | 1% | -94* | ?
CCCCn1c(=N)n(CCOc2ccccc2OC)c2ccccc21 | 4.1µM* | -59% | 10µM* | -1% | . | 2.9µM*
CCc1cccc(C)c1NC(=S)NCC1CCN(c2ccc(OC)cc2)C1 (stereo not drawn) | 21µM* | -6% | ? | 11% | -67* | 21µM*
Cc1ccc(SCCN2CCC(C(C)(C)C)CCC2=O)cc1 (stereo not drawn) | ? | -30% | ? | . | 1 | 9.2µM*
COC(=O)c1ccc(/C=C/c2c(-c3ccsc3)oc3ccc(N4CCOCC4)cc23)cc1 | ? | 2% | -3% | . | 37 | 18µM*
CN(Cc1ccc2c(c1)CCCN2C)C(=O)[C@H]1O[C@@H](n2ccc(=O)[nH]c2=O)[C@H](O)[C@@H]1O | -1% | -22% | -17% | . | -7 | 2%
O=C(N=C1SC2CS(=O)(=O)CC2N1CCc1ccccc1)C1CCCCC1 (stereo not drawn) | -23% | -19% | 1% | 0% | 14 | -12%
Cn1nc(Oc2nc(N3CCOCC3)nc(N3CCOCC3)n2)ccc1=O | -3% | -92% | ? | 5% | 5 | -21%
O=C(NCc1ccccc1CN1CCCC1)c1ccc(OCc2cscn2)cc1 | 10% | -1% | 0% | 0% | -7 | -21%
COc1ccc(Cn2c(CO)cnc2SCc2ccccc2)cc1 | ? | -31% | 5% | 9% | . | ?
SMILES | DT40 TDP1 no CPT | HepG2 tox | TGFb inhibitor | TDP1 inh | IL1B secr inh | DT40 TDP1 CPT
O=C(Nc1cccc(Cl)c1)Nc1cc(S(=O)(=O)N2CCOCC2)ccc1N1CCCC1 | 23µM* | -3% | -17% | 2% | -60* | 15µM*
CCCCC(=O)NC(c1ccc(C(C)C)cc1)c1ccc2cccnc2c1O (stereo not drawn) | 3.3µM* | -46% | ? | . | 120 | 5.8µM*
CCN(CC)C(=O)C1=C(C)N(Cc2ccc(C(C)(C)C)cc2)C(=O)C(CC(=O)NCCc2ccccn2)C1 (stereo not drawn) | ? | -17% | -5% | . | -6 | ?
Cc1ccc2c(c1)cc(C(=O)NCc1ccccc1C)n2C | -25% | 6% | 0% | 3% | . | -17%
CC(C)CCNC(=O)c1ccc(Cn2c(SCC(N)=O)nc3ccccc3c2=O)cc1 | -27% | -23% | 1% | 8% | . | -23%
COc1cc(SC)ccc1C(=O)N1CCCCCC1 | -29% | -40% | -8% | 5% | -2 | ?
COCCNC(=O)[C@@H]1CCCN1C(=O)C1CCN(S(=O)(=O)c2ccc(C)cc2)CC1 | 15% | -20% | -15% | 2% | -2 | -7%
COc1ccc(N(Cc2cccs2)C(=O)COc2ccc(C(C)C)cc2)cc1 | 21µM* | -31% | ? | -13% | . | 23µM*
O=C(N/N=C/c1cccs1)C1COc2ccccc2O1 (stereo not drawn) | 16µM* | -4% | 4% | 8% | 20 | ?
c1csc(CNc2ncnc3nc[nH]c23)c1 | ? | -30% | -24% | 0% | -9 | ?
